This note sets out measurements from PubChem BioAssay (Tox21).

The structures appear in SMILES notation. Results filed as inconclusive are left out. A number with no mark means an inactive call. Calls come from the whole dose curve; as a rule, active = well fitted inhibition curve with a large enough effect in the repeat runs; inconclusive = weak or mixed curves; inactive = flat fitted curve, though single readings scatter.
% is set by controls: 0 for no effect and ±100 for the full control effect.

Voltage-gated inwardly rectifying potassium channel KCNH2 (Homo sapiens), sequence (Q12809 whole entry, looked up): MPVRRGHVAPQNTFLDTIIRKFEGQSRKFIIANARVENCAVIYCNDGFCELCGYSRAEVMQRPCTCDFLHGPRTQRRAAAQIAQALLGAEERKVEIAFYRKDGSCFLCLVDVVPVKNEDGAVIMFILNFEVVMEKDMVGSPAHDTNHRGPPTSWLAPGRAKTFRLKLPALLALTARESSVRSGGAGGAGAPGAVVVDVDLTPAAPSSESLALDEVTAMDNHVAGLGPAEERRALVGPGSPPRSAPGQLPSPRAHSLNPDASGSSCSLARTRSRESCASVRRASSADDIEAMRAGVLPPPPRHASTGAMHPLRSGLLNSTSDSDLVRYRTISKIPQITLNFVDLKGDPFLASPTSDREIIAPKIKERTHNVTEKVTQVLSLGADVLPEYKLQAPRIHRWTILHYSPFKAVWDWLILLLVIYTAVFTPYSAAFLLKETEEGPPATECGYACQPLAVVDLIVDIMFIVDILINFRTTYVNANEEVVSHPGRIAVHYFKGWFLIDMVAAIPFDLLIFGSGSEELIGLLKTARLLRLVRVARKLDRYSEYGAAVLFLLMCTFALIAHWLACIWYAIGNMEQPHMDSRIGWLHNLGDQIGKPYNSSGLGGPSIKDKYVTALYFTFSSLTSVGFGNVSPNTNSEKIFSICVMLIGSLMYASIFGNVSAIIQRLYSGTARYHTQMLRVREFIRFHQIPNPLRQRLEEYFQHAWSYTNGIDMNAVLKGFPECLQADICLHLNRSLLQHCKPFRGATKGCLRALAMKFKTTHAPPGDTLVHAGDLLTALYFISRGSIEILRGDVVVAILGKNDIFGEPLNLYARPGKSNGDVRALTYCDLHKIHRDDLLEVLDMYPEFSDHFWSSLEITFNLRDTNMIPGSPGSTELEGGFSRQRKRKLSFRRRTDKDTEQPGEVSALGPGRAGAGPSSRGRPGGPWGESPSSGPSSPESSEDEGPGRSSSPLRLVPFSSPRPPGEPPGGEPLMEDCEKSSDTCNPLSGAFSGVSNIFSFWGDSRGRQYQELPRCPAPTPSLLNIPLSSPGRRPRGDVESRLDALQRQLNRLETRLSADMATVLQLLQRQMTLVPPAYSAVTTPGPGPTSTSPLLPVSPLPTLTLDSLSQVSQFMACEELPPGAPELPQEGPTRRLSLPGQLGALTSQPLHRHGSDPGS

This experiment has as its target Voltage-gated inwardly rectifying potassium channel KCNH2 (Homo sapiens) (UniProt Q12809). Briefly: Human Ether-a-go-go-Related Gene (hERG) channel small molecule antagonists: fluorescence cell-based qHTS assay (AID 1671200). Note: nearly all actives have a fitted effect of over 50% in size. The conditions noted are these: hERG-U2OS cells, FluxOR thallium flux fluorescence; series mostly up to 76.8 µM; activity change, negative = inhibition: at the top concentration. From the text:
National Center for Advancing Translational Sciences [NCATS]
U.S. Environmental Protection Agency [EPA]
National Institutes of Environmental Health Sciences [NIEHS]
National Toxicology Program [NTP]
U.S. Food and Drug Administration [FDA]
Mutations in the hERG channel cause Long QT (LQT) syndrome. LQT syndrome is a cardiac disorder which can cause ventricle arrhythmia and sudden death. Additionally, compounds which block the hERG channel can cause acquired LQT syndrome. Several FDA approved drugs have been removed from the market due to their hERG blocking activity. A cell-based hERG channel inhibition assay can be used to screen chemical compounds that inhibit hERG channel. This assay measures hERG channel activity using thallium ions as surrogate ions to measure potassium into the cells.
Tox21 Assay Protocol Summary:
hERG-U2OS cells were resuspended in culture medium and dispensed into 1536-well, black wall/clear-bottom plates at 1000cells/well/3uL using a Multidrop Combi dispenser (Thermo Fisher, Waltham, MA). After plates were incubated at 37 C overnight, 3 uL of Loading Buffer provided by FluxOR II Potassium Ion Channel Assay kit (Thermo, Carlsbad, CA) was added to each well. The assay plates were then incubated at room temperature in the dark for 1h. […] After the assay plates were incubated at room temperature for 10 min, 1 uL of Stimulus Buffer provided by FluxOR II Potassium Ion Channel Assay kit was added into each well and fluorescence intensity (480nm excitation/540nm emission) was continuously measured for 2 min at 1 second intervals using a Functional Drug Screening System (FDSS) 7000EX kinetic plate reader (Hamamatsu, Japan).
On the technique in general: hERG is a cardiac potassium channel; its block is linked to QT prolongation.
`CC(=O)c1cc(C)oc1C`: the “activity change, negative = inhibition” value was -0.612%.

On to `CC1=C(C(=O)O)N2C(=O)[C@@H](NC(=O)[C@H](N)C3=CCC=CC3)[C@H]2SC1`, for which the “activity change, negative = inhibition” value was 12.2% [at 35.3 µM].

Take `C=CCCCC`: the “activity change, negative = inhibition” value is 0.72%.

As to `CN(C)CCN(C)CCO`, the “activity change, negative = inhibition” value is 0.409%.

For the compound `NCC1(Cc2noc(=O)[nH]2)CCCCC1`, the “activity change, negative = inhibition” value was -2.31%.

On to `O=C(O)[C@H](O)c1ccccc1`, for which the “activity change, negative = inhibition” value was 4.79% [at 35.3 µM].

Turning to `CCc1occc(=O)c1O`, the “activity change, negative = inhibition” value is 2.85%.

Take `CC(C)CCOC(=O)c1ccccc1`: the “activity change, negative = inhibition” value was -13.1%.

As to `CCN1CCCC1CN` (stereo not given), the “activity change, negative = inhibition” value is -0.53% [at 35.3 µM].

In the case of `CSc1cnccn1`, the “activity change, negative = inhibition” value is 1.56%.

As to `CC(C)=CCC/C(C)=C/COC=O`, the “activity change, negative = inhibition” value was -5.3%.

Consider `O=C(O)CSCC(=O)NC1CCSC1=O` (stereo not given), for which the “activity change, negative = inhibition” value is 0.816% [at 35.3 µM].

Consider `O=C(CCCCC(=O)Nc1c(I)cc(I)c(C(=O)O)c1I)Nc1c(I)cc(I)c(C(=O)O)c1I`, for which the “activity change, negative = inhibition” value was -2.04% [at 35.3 µM].

`C=CC(=O)CCCCC`: the “activity change, negative = inhibition” value is 6.06%.

Regarding `CN(C)CC/C=C1/c2ccccc2COc2ccc(CC(=O)O)cc21`, the “activity change, negative = inhibition” value was 1.9% [at 35.3 µM].

As for `Cn1c(=O)c2c(ncn2CCO)n(C)c1=O`, the “activity change, negative = inhibition” value is -4.69% [at 35.3 µM].

As to `Cc1c(C(=O)c2c[nH]n(C)c2=O)ccc(S(C)(=O)=O)c1C1=NOCC1`, the “activity change, negative = inhibition” value was 0.242% [at 35.3 µM].

`Cc1ccc(C)c([N+](=O)[O-])c1`: the “activity change, negative = inhibition” value is 4.23%.

As for `CCC(C)C(C)=O` (stereo not given), the “activity change, negative = inhibition” value was 4.37%.

`CC(O)COC(C)(C)C` (stereo not given): the “activity change, negative = inhibition” value was 1.24%.

In the case of `CC(=O)OCC(=O)Nc1cc(C#N)cc(NC(=O)COC(C)=O)c1Cl`, the “activity change, negative = inhibition” value is 3.68% [at 35.3 µM].

With `CN1CCOC(c2ccccc2)c2ccccc2C1` (stereo not given), the “activity change, negative = inhibition” value was 1.22% [at 35.3 µM].

In the case of `CC(C)Nc1ccccc1`, the “activity change, negative = inhibition” value is 1.65%.

In the case of `O=C(O)c1cc2ccccc2nc1C(=O)O`, the “activity change, negative = inhibition” value was 0.532%.

Turning to `CCCSSCCC`, the “activity change, negative = inhibition” value was -7.68%.

Consider `COC(=O)/C=C\C(=O)O`, for which the “activity change, negative = inhibition” value was 5.38%.

Consider `OCCN1CCOCC1`, for which the “activity change, negative = inhibition” value was 2.44%.

Take `COc1cc(/C=C/C(N)=O)cc(OC)c1OC`: the “activity change, negative = inhibition” value was 0.458% [at 35.3 µM].

For `CC(=O)OC(C)=O`, the “activity change, negative = inhibition” value is -0.0104%.

For `CC(N)CCCC(C)(C)O` (stereo not given), the “activity change, negative = inhibition” value was 6.07% [at 35.3 µM].

As for `C/C(CC(C)C)=N\O`, the “activity change, negative = inhibition” value is 1.52%.

As to `CNCCS(=O)(=O)O`, the “activity change, negative = inhibition” value is 5.37%.

As for `[O-][n+]1cccc(/C(Cl)=N/OC[C@@H](O)CN2CCCCC2)c1`, the “activity change, negative = inhibition” value was 0.681% [at 35.3 µM].

Consider `ONc1ccccc1`, for which the “activity change, negative = inhibition” value was -11.2%.

Take `CC(=O)Nc1ccc(OC(=O)c2ccccc2OC(C)=O)cc1`: the “activity change, negative = inhibition” value is 4.15% [at 35.3 µM].

As to `OC1(c2ccc(Cl)cc2)CCNCC1`, the “activity change, negative = inhibition” value was -10.8% [at 35.3 µM].

Take `COS(=O)(=O)O`: the “activity change, negative = inhibition” value was 13.6%.

Turning to `CCC[C@@H]1C[C@@H](C(=O)N[C@@H]([C@H]2O[C@H](SC)[C@H](O)[C@@H](O)[C@H]2O)[C@@H](C)O)N(C)C1`, the “activity change, negative = inhibition” value was 6.76% [at 35.3 µM].

Take `COc1cc(OC)nc(O[C@H](C(=O)O)C(OC)(c2ccccc2)c2ccccc2)n1`: the “activity change, negative = inhibition” value was 1.08% [at 35.3 µM].

Regarding `CC1(C)CC(OC(=O)CCCCCCCCC(=O)OC2CC(C)(C)NC(C)(C)C2)CC(C)(C)N1`, the activity change, negative = inhibition is -0.993% [at 15.8 µM].
